39 molecules from PubChem BioAssay (NCI) can be followed below.

Each structure is given as a SMILES string. Compounds without any hit were thinned out: in the full panel of roughly 83,000, 20% have a hit.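 Activity criterion: percent growth below 10, measured after cells in 96-well plates were exposed to a single compound concentration for 48 hours.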 The source made the active and inactive calls.

The first assay deals with HT29 colon. The assay is described as follows: NCI-60 one-dose screen, 48 h (100 = growth as untreated, 0 = no growth, -100 = all killed). As to conditions: 10 µM.
Take `COc1cc(Cl)cc(-c2nn(-c3cccc(NC(=O)Nc4ccc(Cl)c(Cl)c4)c3)cc2-c2ccncc2)c1`: the growth was 7.39% (active).

As for `COc1cc2cc3c(nc2cc1OC)CCN3Cc1ccc(NC(=O)c2ccc(Cl)c(C(F)(F)F)c2)cc1`, the growth is 105% (inactive).

For the molecule `CCOC(=O)N1C/C(=C/c2ccc(Cl)cc2)C(=O)/C(=C/c2ccc(Cl)cc2)C1`, the growth is -40% (active).

Take `c1ccc(CSc2nnc3c4c5c(sc4nc(-c4cccnc4)n23)CCCCCC5)cc1`: the growth was 22.4% (inactive).

For `Cc1cc2ccccc2nc1-c1ccccc1F`, the growth is 119% (inactive).

As for `COc1ccc(S(=O)(=O)Nc2c(/C=C\c3cc(OC)c(OC)c(OC)c3)ccc(OC)c2O)cc1`, the growth was 11.7% (inactive).

As for `N=C(N)c1ccc(-c2ccc(-c3cccs3)s2)s1`, the growth was -79.5% (active).

For `CSc1cc(SC)ncn1`, the growth is 97.3% (inactive).

`Cn1c(C(N)=O)cc2c1-c1nc(Nc3ccccc3)ncc1CCC2`: the growth is 70% (inactive).

Turning to `CCOC(=O)N/N=C\C(C)=N\NC(=O)OCC`, the growth is 98% (inactive).

Turning to `Nc1cc2c(cc1Cl)-c1ccc([N+](=O)[O-])cc1/C2=N\O`, the growth is 82.5% (inactive).

For the molecule `Cc1cccc(C)c1NC(=O)c1sc2nc3c(cc2c1N)C(=O)CCC3`, the growth is 85.6% (inactive).

As to `Cc1cc(C)c(CCc2cc(C)c(C)cc2C)cc1C`, the growth is 100% (inactive).

On to `CCN1CCC(CCOC)(CN2c3ccccc3Sc3ccc(Cl)cc32)C1` (stereo not drawn), for which the growth was 7.66% (active).

For `COc1ccc(OC)c(/C=C/c2nc(SCc3ccccc3)n(-c3ccc(Cl)cc3)n2)c1`, the growth was 63.1% (inactive).

As to `CN1CCC(CNc2cc(C3(C(=O)Nc4cc(C(=O)Nc5ccc(Cl)c(C(F)(F)F)c5)ccc4F)CC3)ncn2)CC1`, the growth is -26.6% (active).

On to `Cc1ccc(NC(=O)NC2CCCCC2)cc1`, for which the growth was 101% (inactive).

In the case of `CC1CN(Cc2ccccc2)C(=O)NC1=O` (stereo not drawn), the growth is 109% (inactive).

For `COc1cc(Cc2cc(-c3ccc(Cl)cc3)n[nH]c2=O)ccc1O`, the growth is 110% (inactive).

On to `CN(C)CCNC(=O)c1cccn2c(=O)c3cc4ccccc4cc3nc12`, for which the growth is -60.7% (active).

On to `CC(=O)CSC(C)=O`, for which the growth was 105% (inactive).

Take `c1ccc(C(NC2CC3CCC2C3)c2ccccc2)cc1` (stereo not drawn): the growth is 85.8% (inactive).

Take `CC(C)=CCc1cc(O)cc2c1OC(C=C(C)C)C1=C2C(=O)C2=C(C1=O)S(=O)(=O)CCN2` (stereo not drawn): the growth was 64.8% (inactive).

Regarding `COc1cc2c(cc1OCCCN1CCN(c3ncnc4ccccc34)CC1)N=CC1CCCN1C2=O` (stereo not drawn), the growth is 12.3% (inactive).

With `Cc1cccc(Cl)c1NC(=O)c1ccc2nc(NC(=O)NC3CCN(C)CC3)sc2c1`, the growth was 29.6% (inactive).

As to `CCOC(=O)c1ccc(NC(=O)Nc2ncc(Cl)cc2Cl)cc1`, the growth was 95.3% (inactive).

Regarding `COc1cc(-c2nc(-c3nnc(-c4ccccc4Cl)o3)c3ccccn23)cc(OC)c1OC`, the growth is 91.4% (inactive).

As for `Nc1nc(N)c(NC(=O)CNc2ccc(C(=O)O)cc2)c(N)n1`, the growth is 107% (inactive).

Regarding `COc1cc(-c2cc(C(=O)N3CCN(C(=O)c4ccccc4NCc4cccs4)CC3)nc3cc(-c4ccccc4)nn23)cc(OC)c1OC`, the growth is 28% (inactive).

With `COc1ccc(NC(=O)CSc2nc3ccccc3c(=O)n2CCc2ccccc2)cc1`, the growth is 110% (inactive).

`COc1ccc(-c2nc3sc(C4CC4)nn3c2/C=C2/C(=O)Nc3ccc(OC)cc32)cc1`: the growth is 73.2% (inactive).

As for `O=C(Nc1cccc(Br)c1)c1cc(=O)[nH]c2ccccc12`, the growth is 107% (inactive).

`FC(F)(F)c1ccc2nc(-c3nc(-c4ccccc4)n4ccccc34)[nH]c2c1`: the growth was 14.7% (inactive).

Consider `Cc1cc(N(CCCNc2ccnc3cc(Cl)ccc23)Cc2cccs2)nc(Cl)n1`, for which the growth was 7.06% (active).

For the molecule `O=C1C(c2ccccc2)C2C=CC(C2)N1O` (stereo not drawn), the growth was 97.9% (inactive).

Consider `CN1c2ccccc2[C@]2(Cc3ccccc3)Cc3ccccc3N[C@H]12`, for which the growth is 86.9% (inactive).

As to `CC1(C)CCC(=NNC(N)=S)CC1`, the growth is 95.1% (inactive).

`N=C(N)c1ccc(-c2ccc(-c3ccccc3)o2)nc1`: the growth is 19.3% (inactive).

For `O=c1[nH]c(-c2ccc(Cl)cc2)nc2sc3c(c12)CCCC3`, the growth was 106% (inactive).

A further assay concerns SNB-75 CNS. The assay is described as above. As to conditions: 10 µM.
As for `COc1cc(Cl)cc(-c2nn(-c3cccc(NC(=O)Nc4ccc(Cl)c(Cl)c4)c3)cc2-c2ccncc2)c1`, the growth was 16.2% (inactive).

As for `COc1cc2cc3c(nc2cc1OC)CCN3Cc1ccc(NC(=O)c2ccc(Cl)c(C(F)(F)F)c2)cc1`, the growth was 61.7% (inactive).

On to `CCOC(=O)N1C/C(=C/c2ccc(Cl)cc2)C(=O)/C(=C/c2ccc(Cl)cc2)C1`, for which the growth was 66% (inactive).

With `c1ccc(CSc2nnc3c4c5c(sc4nc(-c4cccnc4)n23)CCCCCC5)cc1`, the growth is 74.1% (inactive).

Turning to `Cc1cc2ccccc2nc1-c1ccccc1F`, the growth was 112% (inactive).

Consider `COc1ccc(S(=O)(=O)Nc2c(/C=C\c3cc(OC)c(OC)c(OC)c3)ccc(OC)c2O)cc1`, for which the growth is 31.3% (inactive).

For the molecule `N=C(N)c1ccc(-c2ccc(-c3cccs3)s2)s1`, the growth is -31.7% (active).

As to `CSc1cc(SC)ncn1`, the growth was 94.2% (inactive).

For the molecule `Cn1c(C(N)=O)cc2c1-c1nc(Nc3ccccc3)ncc1CCC2`, the growth was 35.6% (inactive).

In the case of `CCOC(=O)N/N=C\C(C)=N\NC(=O)OCC`, the growth is 92.1% (inactive).

As for `Nc1cc2c(cc1Cl)-c1ccc([N+](=O)[O-])cc1/C2=N\O`, the growth is 66.6% (inactive).

Regarding `Cc1cccc(C)c1NC(=O)c1sc2nc3c(cc2c1N)C(=O)CCC3`, the growth is 82.6% (inactive).

In the case of `Cc1cc(C)c(CCc2cc(C)c(C)cc2C)cc1C`, the growth is 98.3% (inactive).

Regarding `CCN1CCC(CCOC)(CN2c3ccccc3Sc3ccc(Cl)cc32)C1` (stereo not drawn), the growth is 47.8% (inactive).

`COc1ccc(OC)c(/C=C/c2nc(SCc3ccccc3)n(-c3ccc(Cl)cc3)n2)c1`: the growth is 59.6% (inactive).

For the molecule `CN1CCC(CNc2cc(C3(C(=O)Nc4cc(C(=O)Nc5ccc(Cl)c(C(F)(F)F)c5)ccc4F)CC3)ncn2)CC1`, the growth is 23.1% (inactive).

As to `Cc1ccc(NC(=O)NC2CCCCC2)cc1`, the growth is 107% (inactive).

For the molecule `CC1CN(Cc2ccccc2)C(=O)NC1=O` (stereo not drawn), the growth is 106% (inactive).

Consider `COc1cc(Cc2cc(-c3ccc(Cl)cc3)n[nH]c2=O)ccc1O`, for which the growth is 70.8% (inactive).

Consider `CN(C)CCNC(=O)c1cccn2c(=O)c3cc4ccccc4cc3nc12`, for which the growth is -72.7% (active).

On to `CC(=O)CSC(C)=O`, for which the growth was 84.3% (inactive).

Consider `c1ccc(C(NC2CC3CCC2C3)c2ccccc2)cc1` (stereo not drawn), for which the growth was 93.5% (inactive).

For the molecule `CC(C)=CCc1cc(O)cc2c1OC(C=C(C)C)C1=C2C(=O)C2=C(C1=O)S(=O)(=O)CCN2` (stereo not drawn), the growth was 72.2% (inactive).

For the molecule `COc1cc2c(cc1OCCCN1CCN(c3ncnc4ccccc34)CC1)N=CC1CCCN1C2=O` (stereo not drawn), the growth was -29.8% (active).

As for `Cc1cccc(Cl)c1NC(=O)c1ccc2nc(NC(=O)NC3CCN(C)CC3)sc2c1`, the growth is 6.73% (active).

In the case of `CCOC(=O)c1ccc(NC(=O)Nc2ncc(Cl)cc2Cl)cc1`, the growth was 119% (inactive).

`COc1cc(-c2nc(-c3nnc(-c4ccccc4Cl)o3)c3ccccn23)cc(OC)c1OC`: the growth was 79.4% (inactive).

Turning to `Nc1nc(N)c(NC(=O)CNc2ccc(C(=O)O)cc2)c(N)n1`, the growth is 76% (inactive).

For the molecule `COc1cc(-c2cc(C(=O)N3CCN(C(=O)c4ccccc4NCc4cccs4)CC3)nc3cc(-c4ccccc4)nn23)cc(OC)c1OC`, the growth was 71% (inactive).

For the molecule `COc1ccc(NC(=O)CSc2nc3ccccc3c(=O)n2CCc2ccccc2)cc1`, the growth was 28.7% (inactive).

For `COc1ccc(-c2nc3sc(C4CC4)nn3c2/C=C2/C(=O)Nc3ccc(OC)cc32)cc1`, the growth was -2.41% (active).

Consider `O=C(Nc1cccc(Br)c1)c1cc(=O)[nH]c2ccccc12`, for which the growth was 70.6% (inactive).

As to `FC(F)(F)c1ccc2nc(-c3nc(-c4ccccc4)n4ccccc34)[nH]c2c1`, the growth was 66.9% (inactive).

`Cc1cc(N(CCCNc2ccnc3cc(Cl)ccc23)Cc2cccs2)nc(Cl)n1`: the growth is 49.2% (inactive).

Consider `O=C1C(c2ccccc2)C2C=CC(C2)N1O` (stereo not drawn), for which the growth is 107% (inactive).

For `CN1c2ccccc2[C@]2(Cc3ccccc3)Cc3ccccc3N[C@H]12`, the growth was 89.6% (inactive).

Regarding `CC1(C)CCC(=NNC(N)=S)CC1`, the growth is 88.2% (inactive).

As to `N=C(N)c1ccc(-c2ccc(-c3ccccc3)o2)nc1`, the growth was 38.5% (inactive).

For the molecule `O=c1[nH]c(-c2ccc(Cl)cc2)nc2sc3c(c12)CCCC3`, the growth was 57.9% (inactive).
